Source: PubChem (National Center for Advancing Translational Sciences (NCATS))
Methyltransferases: Primary Screen for Target Class Profiling of Small Molecule Inhibitors of Methyltransferases | 25,000 compounds, 3.9% hits | calls only at 40 µM | purified enzyme, MTase-Glo SAH luminescence; stronger effect = lower value; call rule not given here
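Each enzyme was assayed with SAM and its substrate. SAH formation detected by MTase-Glo luminescence; single-point 40 uM screen[…].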
MTase-Glo ctr: Counterscreen for Target Class Profiling of Small Molecule Inhibitors of Methyltransferases. shares compounds with Methyltransferases. MTase-Glo coupled enzymes, SAH conversion luminescence, no MTase. Potency, µM (highest dose often 57.3 µM), for the others: top-dose activity change, negative = inhibition, most hits filed as inhibitors. 180 compounds, 6% hits; active = well fitted inhibition curve with a large enough effect; note: potency is the fitted concentration of half-maximal effect
Active calls of the source: *; i = inactive; ? = inconclusive; + = active, no number; ! = a repeat was not active; [ ] = another dose, or the depositor's remark. Shown is part of a subset that was picked to be rich in hits. % is set by controls: 0 for no effect and ±100 for the full control effect.

SMILES	Methyltransferases	others
CCn1c(=O)sc2cc(NS(=O)(=O)c3ccc4c(c3)n(C)c(=O)n4C)ccc21	i
COc1cccc(N2C(=O)NC(=NC3CCCCC3)C23CCCN(CC2CCCCC2)C3)c1 (stereo not drawn)	+	MTase-Glo ctr=2.8%
Cc1cc2c(cc3n2CC(C)(C(=O)NC2CCCCCC2)N(CCN2CCOCC2)C3=O)o1 (stereo not drawn)	i
CNS(=O)(=O)CCc1ccc2[nH]cc(C3CCN(C)CC3)c2c1	i
COCCOC(=O)C1=C(C)NC(C)=C(C(=O)OC(C)C)C1c1cccc([N+](=O)[O-])c1 (stereo not drawn)	i
COc1ccc(-c2nn(-c3ccccc3C)cc2CN2CCCN(C)CC2)cc1F	i
CCCn1c(=O)c2cc(F)ccc2n2c(SCc3ccccc3)nnc12	i
CCNc1nccc(N2CCC(CC(=O)NCC(C)C)CC2)n1	+	MTase-Glo ctr=-0.3%
COc1ccccc1OCCN1CC(COc2cccc3[nH]c4ccccc4c23)OCC1=O (stereo not drawn)	i
CC1=CCC(O)C2(C)CCC3C(C)C(=O)OC3C12 (stereo not drawn)	+
CCC(C)NC(=O)c1ccc2c(=O)n(C)c3nn(CC(=O)Nc4ccccc4Cl)c(=O)n3c2c1 (stereo not drawn)	i
CC1(C(=O)NC2CCCCCC2)Cn2c(ccc2-c2ccco2)C(=O)N1C1CCCC1 (stereo not drawn)	i
FC(F)(F)c1cccc(-c2nccn3c(C4CN(Cc5ccc6cn[nH]c6c5)C4)ncc23)c1	+	MTase-Glo ctr=-6.3%
COc1cc2c(cc1-c1c(C)noc1C)ncc1[nH]c(=O)n(C(C)c3ccccn3)c12 (stereo not drawn)	+!
CCc1ccc(S(=O)(=O)c2nnn3c2nc(NCc2ccc(OC)cc2)c2ccccc23)cc1	i
CCc1cccc(NC(=O)c2cc3n(n2)CC(C)(C(=O)NC2CCCC2)N(CC)C3=O)c1 (stereo not drawn)	i
COc1ccc(OC)c(S(=O)(=O)N2CCC3(CC2)CC(CC(=O)N(C)C)CCO3)c1 (stereo not drawn)	i
CC(C)CCn1c(=O)c2ccc(C(=O)NCC(C)C)cc2n2c(=O)n(Cc3ccccc3Cl)nc12	i
CCCn1c(=O)c2cc(Cl)ccc2n2c(=O)n(CC(=O)Nc3cc(OC)cc(OC)c3)nc12	i
Cc1ccc(CNC(=O)Cn2nc3n(CCC(C)C)c(=O)c4ccccc4n3c2=O)cc1	i
CCC(NS(=O)(=O)c1cc(-n2cccn2)ccc1OC)C1CC(O)C1 (stereo not drawn)	i
CCCn1c(=O)c2ccc(Cl)cc2n2c(=O)n(CC(=O)NC3CCCCC3)nc12	i
COc1ccc(NS(=O)(=O)c2cc3c(cc2C)n(C)c(=O)n3C)cc1	i
COc1ccc(CC(=O)N2CCCC2C(=O)N2CCC(c3nc4ccncc4[nH]3)C2)cc1 (stereo not drawn)	i
CCCCNC(=O)CCc1nnc2n(Cc3ccc(Cl)cc3)c(=O)c3ccccc3n12	i
SMILES	Methyltransferases	others
COc1ccccc1CNS(=O)(=O)c1cc2c(cc1Cl)n(C)c(=O)n2C	i
COc1ccc(CC(=O)Nc2ccc3ncnc(N4CCCC4)c3c2)c(Cl)c1	+	MTase-Glo ctr=?
Cc1ccc(CN2C(=O)c3c(-n4cccc4)c4cc(C)ccc4n3CC2(C)C(=O)NC2CCC(C)CC2)cc1 (stereo not drawn)	i
Cn1c(=O)c2ccc(C(=O)NC3CCCCC3)cc2n2c(SCC(=O)NC3CCCC3)nnc12	i
CC1(C(=O)NC2CCCCCC2)Cn2nc(-c3ccco3)cc2C(=O)N1c1cccc(F)c1 (stereo not drawn)	i
CC(C)Oc1ccc(CN2C(=O)c3nc4ccccc4n3CC2(C)C(=O)NC2CCCCCC2)cc1 (stereo not drawn)	i
CN(C)CCOC(c1ccccc1)c1ccccc1	i
Cc1ccccc1CCN1C(=O)c2ccc(-c3ccco3)n2CC1(C)C(=O)NC1CCCCCCC1 (stereo not drawn)	i
CCNc1nccc(N2CCC(CC(=O)N3CCN(c4ccccc4F)CC3)CC2)n1	+	MTase-Glo ctr=2.9%
CC(C)NC(=O)CSc1nnc2n(C)c(=O)c3ccc(C(=O)NC4CCCC4)cc3n12	i
O=C(CCc1nnc2n(Cc3ccccc3)c(=O)c3ccccc3n12)NCCc1ccc(Cl)cc1	i
CC(=O)OC1CC(C)C2(CCC3(CC(=O)OC3O)O2)C2(C)CCCC(C)(C)C12 (stereo not drawn)	i
CCC(C)NC(=O)c1ccc2c(=O)n(C(C)C)c3nn(Cc4cccc(C)c4)c(=O)n3c2c1 (stereo not drawn)	i
O=C(NCc1cccc(Cl)c1)c1cnc2c(c1)N(C(=O)Cc1ccc(O)cc1)CCC2	+	MTase-Glo ctr=18µM*
O=C(Cn1c(=O)c2ccc(Cl)cc2n2nncc12)Nc1ccc(Oc2ccccc2)cc1	i
C/C=C(\C)C(=O)OCC1OC(OC2OC(COC(=O)/C(C)=C/C)C(OC3OC(CO)C(OC(=O)/C(C)=C/C)C(OC(=O)/C(C)=C/C)C3O)C(O)C2O)C(O)C(O)C1OC1OC(CO)C(OC(=O)/C(C)=C/C)C(OC(=O)/C(C)=C/C)C1O (stereo not drawn)	i
COc1cccc(N2C(=O)c3cc4sccc4n3CC2(C)C(=O)NC2CCCCCCC2)c1 (stereo not drawn)	i
CCCNC(=O)NS(=O)(=O)c1ccc(Cl)cc1	i
CNc1cc(C2CC(NC(=O)COc3ccc(Cl)cc3C)C2)nc(N)n1 (stereo not drawn)	+	MTase-Glo ctr=2.7µM*
COc1ccc(OC)c2c1cc1n2CC(C)(C(=O)NC2CCCCC2)N(Cc2ccccn2)C1=O (stereo not drawn)	+
O=C(CCc1nnc2n(Cc3ccc(F)cc3)c(=O)c3ccccc3n12)Nc1ccc(F)cc1	i
C=C1C(=O)OC2/C=C(\COC(C)=O)CC/C=C(\C=O)CC(OC(=O)CC(C)C)C12 (stereo not drawn)	i
CCCN1C(=O)c2c(C(=O)NCc3ccccc3OC)ncn2CC1(C)C(=O)NCCC(C)C (stereo not drawn)	i
CCOC(=O)c1cc2n(n1)CC(C)(C(=O)NC1CCCC1)N(c1cccc(CC)c1)C2=O (stereo not drawn)	i
Cc1ccc(Cn2c(=O)c3ccccc3n3c(SCC(=O)Nc4ccc(C)c(C)c4)nnc23)cc1	i
SMILES	Methyltransferases	others
COc1c2c(c(C)c3c1C(=O)OC3)O[C@@]1(C)C[C@@H](O)[C@]34O[C@](OC)(CC[C@]3(C)[C@H]1C2)OC4(C)C	i
C=CC(=O)Nc1cccc(Nc2nc(Nc3ccc(Oc4ccnc(C(=O)NC)c4)cc3)ncc2F)c1	+
CCCn1c(=O)c2ccc(C(=O)NC(C)CC)cc2n2c(SCC(=O)c3ccccc3)nnc12 (stereo not drawn)	i
CN(C)CCNC(=O)c1ccnc(-c2nnc3ccc(N(C)c4ccccc4)nn23)c1	+	MTase-Glo ctr=-6.5%[85.7 µM]
CC(C)c1ccc(CN2CCCC3(CCN(S(C)(=O)=O)C3)C2=O)cc1 (stereo not drawn)	i
COC(=O)[C@H](c1ccccc1Cl)N1CCC2SC(=O)C=C2C1 (stereo partly drawn)	i
CC(C)OCCCN1C(=O)c2cc3sccc3n2CC1(C)C(=O)NC1CCCCCCC1 (stereo not drawn)	i
CC(C)C1c2cccn2CCN1C(=O)NCCc1ccccc1 (stereo not drawn)	i
COC(=O)c1cc(OC)cc(OC)c1C(=O)c1c(OC)cc2c(c1O)C1CCCC(C)(O2)O1 (stereo not drawn)	i
O=C(NCCc1ccccc1)c1ccc2c(=O)[nH]c3c(C(=O)NCC4CCCO4)sc(=S)n3c2c1 (stereo not drawn)	+
COc1cccc(CN2C(=O)c3cc(-c4cccs4)nn3CC2(C)C(=O)NC2CCCCCC2)c1 (stereo not drawn)	i
COc1ccc(CN2C(=O)c3cc4ccccc4n3CC2(C)C(=O)NC2CCCC2)cc1 (stereo not drawn)	i
